pPAFAH inh – pPAFAH (human) enzyme inhibition | inhibition, % at 3.39 µM | Q13093 | recombinant pPAFAH, FP-rhodamine probe fluorescence polarization | 1.5% of 330,000 active;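 active = inhibition above the mean inhibition across the screen plus 3 SD, cut at about 25% in these data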;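 note: inhibitors block binding of the rhodamine activity-based probe so polarization drops; 0% = enzyme with DMSO and 100% = wells lacking pPAFAH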
Target sequence (Q13093 whole entry, looked up): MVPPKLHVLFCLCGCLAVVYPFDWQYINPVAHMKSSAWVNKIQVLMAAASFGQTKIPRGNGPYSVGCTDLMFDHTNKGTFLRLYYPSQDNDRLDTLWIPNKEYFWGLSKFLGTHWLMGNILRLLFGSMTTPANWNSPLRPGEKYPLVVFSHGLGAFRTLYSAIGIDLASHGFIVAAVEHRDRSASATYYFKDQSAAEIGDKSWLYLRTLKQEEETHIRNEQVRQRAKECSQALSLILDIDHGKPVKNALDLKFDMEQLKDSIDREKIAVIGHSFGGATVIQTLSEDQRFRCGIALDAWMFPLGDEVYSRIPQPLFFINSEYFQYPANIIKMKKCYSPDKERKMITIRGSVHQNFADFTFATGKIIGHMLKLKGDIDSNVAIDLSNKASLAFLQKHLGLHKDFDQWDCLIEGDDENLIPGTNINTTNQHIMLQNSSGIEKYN
LYPLA1 counter – counter-screen for PME1 inhibitors: inhibitors of human LYPLA1; O75608; recombinant LYPLA1, FP-Rh probe fluorescence polarization; inhibition, % at 5.9 µM; 0.16% of 320,000 active; AID 2174;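 active = inhibition above the mean of all tested compounds plus 3 SD, set per campaign, cut at about 14% in these data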;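 note: inhibitors block serine hydrolase probe labeling of LYPLA1 so polarization falls; 0% = enzyme with DMSO and 100% = wells lacking LYPLA1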
PAFAH1B3 FP inh – PAFAH1B3 (human) inhibition | Q15102 | AID 492972 | recombinant PAFAH1B3, FP-rhodamine probe, fluorescence polarization | 0.28% of 340,000 active | inhibition, % at 3.39 µM;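 active = inhibition above the screen-wide average of all tested compounds plus 3 SD, cut at about 25% in these data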;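 note: 0% = enzyme with DMSO only and 100% = wells lacking PAFAH1B3 protein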
PAFAH1B2 FP inh – inhibitors of human PAFAH1B2; P68402; recombinant PAFAH1B2, FP-rhodamine activity probe, fluorescence polarization; inhibition, % at 3.39 µM; 1.2% of 340,000 active; AID 492953;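 active = inhibition above the mean of all tested compounds plus 3 SD, cut at about 24% in these data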;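 note: 0% = enzyme with DMSO and 100% = wells lacking PAFAH1B2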
LYPLA2 counter – LYPLA2 (human) inhibition in PME1 counter-screen | recombinant LYPLA2, FP-Rh probe fluorescence polarization | inhibition, % at 5.9 µM | 0.38% of 320,000 active;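 active = inhibition above the screen-wide mean plus 3 SD, limit set per campaign, cut at about 26% in these data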;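 note: 0% = LYPLA2 with DMSO and 100% = wells lacking LYPLA2 enzyme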
PAFAH2 inh – PAFAH2 (human) inhibition. Q99487. recombinant PAFAH2, FP-rhodamine activity probe, fluorescence polarization. inhibition, % at 3.39 µM. 0.99% of 340,000 active. AID 492956;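 active = inhibition above the mean over all tested compounds plus 3 SD, cut at about 30% in these data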;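 note: inhibitors block probe labeling of enzyme so polarization drops; 0% = enzyme with DMSO and 100% = wells lacking PAFAH2 protein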
* hit, by the source's call; / = no result given. Most compounds without a hit are left out; they make up all but 2.9% or so of the library.

SMILES	pPAFAH inh	LYPLA1 counter	PAFAH1B3 FP inh	PAFAH1B2 FP inh	LYPLA2 counter	PAFAH2 inh
CCOc1ccc(S(=O)(=O)N2CCC(C(=O)NCc3ccco3)CC2)cc1	-1.1	0.4	-2.9	3.5	2.7	0.8
CCCNC(=O)c1cccc(S(=O)(=O)N2CC3(C)CC2CC(C)(C)C3)c1 (stereo unspecified)	-1.4	1.6	-0.2	25.8*	-0.8	0.9
O=C1N(c2ccccc2)C(c2ccccc2)C12CCCCC2 (stereo unspecified)	-0.3	/	9.7	32.3*	/	-0.5
C=CCSc1cc(C)nc2c(-c3ccccc3)c(C)nn12	2.3	1.0	2.3	1.9	3.5	4.3
COCCNC(=O)C1(C)Oc2ccccc2NC1=O (stereo unspecified)	3.3	-0.5	-3.4	0.2	-0.3	-12.5
CCOC(=O)c1sc(Nc2ccccc2)nc1C	8.6	0.9	4.5	1.9	3.4	-0.3
C#CCOCCOCCOCCNc1nc(N2CCN(C(=O)CCCCCCCCCCNC(=O)[C@H]([C@@H](C)CC)n3cc(CCCCN=C(N)N)nn3)CC2)nc(N2CCN(C(=O)CCCCCCCCCCNC(=O)[C@H]([C@@H](C)CC)n3cc(CCCCN=C(N)N)nn3)CC2)n1	-1.4	-2.5	/	/	32.7*	/
O=C(COc1ccc(Cl)cc1Cl)Nc1ccccc1NS(=O)(=O)c1cccs1	13.6	-4.7	7.0	16.9	0.4	-1.8
CCOc1ncccc1C(=O)OCC(=O)Nc1ncc(C(F)(F)F)cc1Cl	26.5*	-0.2	0.5	-3.1	4.6	17.0
O=C(COC(=O)c1ccc(Cl)nc1)Nc1ccc2ccccc2c1	/	/	1.7	-2.1	/	25.5
O=C1CCn2c1c(O)c1ccccc1c2=O	/	/	7.7	3.8	/	11.6
CCC(=O)N(Cc1c(C)nn(-c2ccccc2)c1Cl)c1ccc(Cl)cc1	7.5	-0.9	8.9	24.4*	-7.5	-8.9
COc1ccc(CC(=O)OCC(=O)Nc2ccc(Cl)cn2)cc1	16.5	3.6	-6.6	4.6	10.1	2.5
CCCc1cc2c(OC(=O)CC)c(-c3ccc(C(=O)OCC)o3)c(=O)oc2cc1OC	17.7	-0.3	60.5*	18.9	3.6	67.2*
COc1ccc(NS(=O)(=O)c2ccc(N3CCCC3)c(NC(=S)Nc3ccc(SC(F)F)cc3)c2)cc1	33.6*	-10.4	-2.4	1.1	-12.5	3.6
O=C1/C(=C\c2ccco2)SC(=S)N1c1ccccc1	28.7*	-1.8	2.9	0.8	-0.8	13.4
CNc1ccc(C(=O)OCC(=O)NC(=O)NC2CCCCC2)cc1[N+](=O)[O-]	4.2	/	9.9	6.6	/	14.9
O=C(CC1CC2CCC1C2)Nc1nc(-c2ccccn2)cs1 (stereo unspecified)	4.6	1.1	1.6	54.6*	-1.1	6.2
CC1c2cc3c(cc2CCN1CC(=O)Nc1ccc(S(=O)(=O)N2CCCC2)cc1)OCCCO3 (stereo unspecified)	1.0	-4.9	5.1	2.5	-1.1	-0.3
CCN(CCn1cccn1)Cc1cn[nH]c1-c1ccc(-c2ccccc2)cc1	2.5	0.6	2.1	6.2	7.0	-1.0
O=C(COC(=O)c1ccccc1Br)NC1CCCCCCC1	32.0*	/	14.4	12.3	/	86.5*
CCOc1cc(CN2CCOCC2)cc(C(C)=O)c1	2.8	-0.9	5.3	5.5	1.0	-13.0
Cc1ccc(SCC(=O)NNC(=O)c2cncc(Br)c2)cc1	1.7	/	10.0	28.9*	/	-3.8
O=C(N/N=C/c1ccc([N+](=O)[O-])cc1)c1ccc(COc2ccccc2-c2ccccc2)cc1	-4.5	-10.6	-3.7	-0.9	-11.4	16.9
O=C(CCSc1ccc(F)cc1)NNC(=O)c1ccc([N+](=O)[O-])cc1	6.0	-0.5	2.4	28.5*	0.4	0.1
O=C(Oc1ccc(N(C(=O)c2ccncc2)S(=O)(=O)c2ccc(Cl)cc2)cc1)c1ccncc1	6.8	0.6	7.7	28.9*	-0.6	-3.6
O=c1ccc2[n+]([O-])c3ccc(O)cc3oc-2c1	/	/	149.5*	136.3*	/	154.8*
O/C(=C\c1ccc2ccccc2n1)c1ccncc1	2.5	0.3	0.3	1.8	-2.2	0.2
CCc1ccc(C(=O)OCC(=O)NC2CCCC2)cc1	30.3*	-2.8	5.7	0.4	-6.0	81.9*

Screening results deposited in PubChem by The Scripps Research Institute Molecular Screening Center.
